Measurements: ChEMBL document CHEMBL3988442, “University of Dundee, Small-Polar-MMV Screening Library” (2021)
In all, about 48,000 compounds went through this assay and about 13,000 (27%) showed an effect of 50% or more. The list shows a part of the results.

test system: Wolbachia pipientis; test: Anti-Wolbachia Cell-Based Screen; assay type: functional; design: scale not given: in the data most compounds retested in dose-response had high values; details: 5 µM

| Compound | Percent Effect [%] |
| --- | --- |
| CC(=O)N1CCCC(C(=O)Nc2ccccc2Cc2ccccc2)C1 (centres undefined) | 4.475 |
| CCCn1ncc(C(=O)NCCc2[nH]nc3c2CCCC3)c1C | 17.81 |
| CSCCC(=O)N1CCCC(n2ccnc2)C1 (centres undefined) | 98.51 |
| CCOC(=O)CN1C(=O)CN(S(C)(=O)=O)CCC(OC)c2ccccc21 (centres undefined) | 83.87 |
| CC(C)c1nccn1-c1cncc(C2CCCN2Cc2cccnc2)n1 (centres undefined) | 151.3 |
| O=C(NC[C@H]1OC[C@@H]2CCN(Cc3ccco3)C[C@@H]21)c1ccnnc1.O=C(O)C(F)(F)F | 121 |
| Cc1ccoc1C(=O)N1CC[C@@H]2CN(C3CCOCC3)CCO[C@@H]2C1.O=C(O)C(F)(F)F | 107.8 |
| CCc1ccc(C(=O)N2CCCn3nnc(Cn4cccn4)c3C2)cc1 | 1.938 |
| Cc1ccc(C(=O)N(C)CCNS(C)(=O)=O)cc1Br | -2.447 |
| O=C(NCCc1cccs1)N1CCCC2(CCC(=O)N(C3CC3)C2)C1 (centres undefined) | -0.08952 |
| CCn1nc(C)cc1C(=O)N1CCOc2cc(C)ccc21 | -0.2889 |
| CCc1cnc(CNC(=O)NCCc2ccc(O)cc2)s1 | 101.6 |
| COc1ccccc1CCNC(=O)CNC1CCc2nc(C)nn2C1 (centres undefined) | -4.852 |
| Cc1[nH]ncc1CCCNC(=O)N1CCCC(c2nncn2C)C1 (centres undefined) | 131.8 |
| O=C(CCCn1cncn1)N1CCC2(CCCNC2=O)C1 (centres undefined) | -3.772 |
| CC(C)c1cc(C(=O)N2CCC3(CC2)c2ccccc2[C@@H](N)[C@@H]3O)cs1 | 119.3 |
| Cc1cc(C(=O)N2CCOC(c3nc(C)n[nH]3)C2)[nH]n1 (centres undefined) | -1.43 |
| Cc1cccc(C(=O)N2CCC(Cc3cnc4[nH]ccc4c3)CC2)n1 | -6.998 |
| CN(CC(=O)N1CC(C)(C)[C@](O)(C2CC2)C1)Cc1cccnc1 | -2.465 |
| Cc1nnc2n1CCN(C(=O)c1cn(-c3ccc(F)cc3)nn1)C2 | 133.8 |
| O=C(Nc1cn[nH]c1)c1ccc(O)nc1 | -8.814 |
| Cc1ccc(C)c2c(C)c(C(=O)NCCC(=O)N3CCOCC3)oc12 | 9.055 |
| Cc1cc(C)n(CC2CN(Cc3nc4ccccc4s3)CCO2)n1 (centres undefined) | 100.5 |
| COc1cc(OC)c(-n2nnc(C(=O)O)c2C)cc1Cl | -3.799 |
| OC1(CNC2CCN(Cc3ccncc3)CC2)CCc2ccccc21 (centres undefined) | 9.315 |
| CN(C)C(=O)NCc1nnn2c1CN(CC1CCOCC1)CCC2.O=C(O)C(F)(F)F | 4.127 |

| Compound | Percent Effect [%] |
| --- | --- |
| Fc1cnc(N2CCCn3c(nnc3Cn3cccn3)C2)nc1 | -21.77 |
| O=C(CCC1CCCO1)NCc1ccc(Br)cc1F (centres undefined) | 24.29 |
| O=C(c1cccc(N2CCCC2=O)c1)N1CCCC(n2cncn2)C1 (centres undefined) | 0.04653 |
| Cc1ccc(CN(C)C)cc1NC(=O)C1CC1 | -4.043 |
| CC(C)N1CCO[C@H]2CN(S(=O)(=O)c3ccc(C#N)cc3)C[C@H]21 | -6.179 |
| Cc1cc(N2CCCC(O)(CN(C)C)CC2)nc(-c2ccccc2)n1 (centres undefined) | 2.269 |
| CSc1nc2cc(C)n(CC(=O)NC(C)C)c2c(=O)n1CC(C)C | 0.5328 |
| CNC(=O)c1cc(NC(=O)NC(C)CCc2cccn2C)ccc1F (centres undefined) | 0.1416 |
| Cc1noc([C@@H]2C[C@H]3OCC[C@H]3N(S(C)(=O)=O)C2)n1 | 0.371 |
| CCNc1cc2c(nn1)CCN(C(=O)CC1CCCCC1)C2 | -4.667 |
| O=C(Nc1cccc2c1CCCC2)c1cccnc1N1CCCNCC1 | 136.8 |
| CCOc1ccnc(N2CCN(C(=O)CCc3ccncc3)CC2)n1 | -7.253 |
| CNC(=O)[C@H]1C[C@@H]2CN(S(=O)(=O)c3ccc(F)cc3)C[C@@H]2N1C.O=C(O)C(F)(F)F | -8.738 |
| O=C1NCCCC1NC(=O)C1(c2cccc(Cl)c2)CCC1 (centres undefined) | -14.19 |
| COc1ccc(Oc2cccc(C#N)n2)cc1CN1CCCC1 | -5.576 |
| O=C1COC2(CCN(c3ncccn3)CC2)CN1c1ccsc1 | 18.21 |
| O=C(N1CCC(O)(C(F)(F)F)C1)C1(c2cccc(Cl)c2)CC1 (centres undefined) | -4.685 |
| CC(C)CN1CCc2c(CN(C)Cc3ccco3)cncc2C1.Cl.Cl.Cl | 112.5 |
| O=S(=O)(c1cccs1)N1Cc2nc(COCC3CC3)oc2C1 | 96.89 |
| Cc1cccc(C(C(=O)N(C)Cc2ccco2)N(C)C)c1 (centres undefined) | 9.844 |
| CN1CC(NC(=O)CCOc2cccc(Cl)c2)CC1=O (centres undefined) | -1.154 |
| CN(C)c1nc2c(c(=O)[nH]1)Cc1ccccc1OC2 | -4.691 |
| Cc1ccc(S(=O)(=O)NC(C)(C)CN)c(F)c1.Cl | -7.288 |
| CC(=O)N1N=C(Cc2ccccc2)OC1C(=O)NCC(=O)OC(C)(C)C (centres undefined) | 112 |
| Cc1nccn1-c1cccc(C2CCCN(C(=O)c3cc[nH]n3)C2)n1 (centres undefined) | 5.97 |
| CNC(=O)CC1CC2(CCN(c3ncccn3)CC2)c2ccccc21.O=C(O)C(F)(F)F (centres undefined) | -15.28 |

| Compound | Percent Effect [%] |
| --- | --- |
| CCC(C(=O)NCCc1nc(C)cc(C(F)(F)F)n1)n1cccn1 (centres undefined) | 110 |
| O=C(NCC1CC1)[C@@H]1C[C@@H]2CCN(Cc3ccoc3)C[C@@H]2O1 | 93.16 |
| COc1cccc(CC(=O)NCc2cnc(C)nc2C2CCCN2C)c1 (centres undefined) | 116.5 |
| O=C1O[C@@H]2CN(Cc3ccncc3)C[C@@H]2N1CCCN1CCOCC1 | -10.63 |
| CC(C)[C@@H]1CN(C(=O)NCCc2ccccc2)C[C@H]1NS(=O)(=O)N(C)C | -13.11 |
| CCCC1c2cccn2CCN1S(=O)(=O)N1CCOCC1 (centres undefined) | 118.3 |
| CCC1=N[C@@]2(CC[C@@H]3CN(C(=O)NCc4ccccc4)C[C@@H]32)C(=O)N1 | -15.34 |
| CN(CCC(=O)NC1CC1)Cc1ccc(Cl)s1 | -12.79 |
| COCC1COCCC12CCN(Cc1nccs1)CC2.O=C(O)C(F)(F)F (centres undefined) | 97.2 |
| Cc1cc(N2CCC(N(C)Cc3cc(=O)c(O)co3)CC2)nc(C)n1 | -0.2819 |
| Cc1nc(CC(=O)N2CCC(c3nn(C)c4ncccc34)CC2)cs1.Cl | 92.52 |
| Cc1cc(NC(=O)N2CCN(c3cccs3)CC2)ccc1C(N)=O | 6.081 |
| CCN(CC)CC1CN(Cc2ccco2)Cc2nccn2C1 (centres undefined) | 84.77 |
| NC(=O)c1nc(-c2ccc(Cl)cc2Cl)oc1N | 118.4 |
| CC(C)(C)c1cn2nc(N3CCOC(Cn4cncn4)C3)sc2n1 (centres undefined) | 9.569 |
| COCCN1CCc2cc(C(=O)NCC3CC3)c(NC(C)C)nc2CC1.O=C(O)C(F)(F)F.O=C(O)C(F)(F)F | -15.94 |
| COc1c(CNC(C)C(=O)NC2CCCC2)c(C(C)C)nn1C (centres undefined) | -36.61 |
| Cc1c(C(=O)NC2CCCOc3cc(Cl)ccc32)cnn1C (centres undefined) | 96.08 |
| Cc1ccc(CN2CCN(CC3CC3)[C@@H]3CS(=O)(=O)C[C@@H]32)cc1C | -7.096 |
| O=C(O)C(F)(F)F.O=C(O)[C@]12CCCN(Cc3ccco3)C[C@H]1CN(c1ncccn1)C2 | 0.3269 |
| N#Cc1c(Cl)nsc1NCc1ccc(N2CCSCC2)cc1 | -6.213 |
| N#Cc1cccc(OCCN2CCC(C(=O)N3CCOCC3)CC2)c1 | -12.33 |
| CC(C)C(C(=O)NCC1CC1)n1cnc2cc(F)c(F)cc21 (centres undefined) | -9.964 |
| O=C(N1CCCC1)N1CCCC(c2nccn2Cc2ccncc2)C1 (centres undefined) | 19.93 |
| CN(C)C(=O)N[C@@H]1CN(S(C)(=O)=O)[C@@H]2CCCO[C@@H]21 | -12.16 |
| CC(C(=O)N1CCOCC1)N1CCc2cncnc2C1 (centres undefined) | 24.13 |

| Compound | Percent Effect [%] |
| --- | --- |
| Cc1cnn(CC2CN(Cc3ccc(C(N)=O)cc3)CCO2)c1 (centres undefined) | 85.4 |
| Cc1cccc(OC2CCN(c3nc(N)nc4[nH]cnc34)CC2)c1 | -26.6 |
| Cc1nc(Cn2cc(C#N)c(=O)c3ccccc32)no1 | -5.414 |
| Cc1cccc(CN2CCc3c(nc(N4CCC(C)CC4)[nH]c3=O)C2)n1 | -8.966 |
| O=C(Cc1ccc2c(c1)OCO2)N1CCCN(c2nccs2)CC1 | -6.237 |
| CN1CCC2(CCN(Cc3nccs3)CC2)C1=O.O=C(O)C(F)(F)F | 4.782 |
| Br.COc1ccc(OCCc2cc(C3CCN(CC(C)C)C3)n[nH]2)cc1 (centres undefined) | 140.6 |
| CN(Cc1nc(CC2CC2)no1)CC1COc2ccccc2O1 (centres undefined) | -4.512 |
| CC(CNC(=O)c1ccc(=O)[nH]n1)N1CCc2ccccc21 (centres undefined) | 114.6 |
| O=C(c1ccco1)N1Cc2nccn2CC(Cn2ncccc2=O)C1 (centres undefined) | 108.6 |
| CCN(C)C(=O)c1cccc(S(=O)(=O)NCCc2nc(C)cc(=O)[nH]2)c1 | -0.1797 |
| Cc1oncc1C(=O)NCC(c1ccccc1Cl)N1CCOCC1 (centres undefined) | 10.8 |
| Cc1occc(=O)c1OCc1noc(C(=O)NC(C)C)n1 | 81.24 |
| FC(F)(F)c1ccccc1CCC1CCCN(Cc2cscn2)C1 (centres undefined) | 15.59 |
| CN1CCC(NC(=O)Cc2csc(C(C)(C)C)n2)CC1 | -5.316 |
| CC1CN(c2ncnc3c2cnn3C)CCN1c1nccs1 (centres undefined) | 136.1 |
| O=S(=O)(NCc1ccccc1Cn1cncn1)N1CCCCC1 | 112.9 |
| CCn1nc(C(C)C)cc1C(=O)N1CC(OCc2ccccc2F)C1 | -12.74 |
| O=C(c1cnco1)N1C[C@@H]2CC[C@H](Oc3cccc(F)c3)[C@@H]2C1 | -6.458 |
| COc1cccc(-c2ccc3nc(C4CCN(C(C)=O)CC4)nn3c2)c1 | 108.3 |
| Cc1nn(C)c(Cl)c1C1CCCN1C(=O)c1cc(Cl)c[nH]1 (centres undefined) | 15.12 |
| CCOC1CCCN(C(=O)c2[nH]nc(C3CC3)c2Br)C1 (centres undefined) | 12.02 |
| CC1(C)O[C@@](C)([C@H]2CC3(CCN(c4cnccn4)CC3)CO2)CC[C@@H]1O | 106.3 |
| CS(=O)(=O)N[C@@H]1CN(Cc2ccc3ccccc3c2)C[C@H]1O | 117 |
| Cc1ccc(CNCC2Cn3nnc(-c4cccc(F)c4)c3CO2)o1.O=C(O)C(F)(F)F (centres undefined) | -4.594 |
| Cc1nc(C2CCCN(C(=O)c3sc(C)nc3C)C2)no1 (centres undefined) | -10.94 |
